Test [1] relates to Zika virus NS2B-NS3 protease. Nature of the test: Primary screen GU AMC qHTS for Zika virus inhibitors (AID 1347154). Also: nearly all actives have a fitted effect of over 70% in size. A digest of the protocol:
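Unlinked Zika NS2B hydrophilic domain–NS3 protease complex at 25 nM in 10 mM Tris-HCl pH 8.0, 0.01% Tween 20, with an AMC peptide substrate. Fluorescence change (340/450 nm) over 15 min at room temperature, normalized to controls, fitted to 4-parameter Hill.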
On the technique in general: Quantitative high-throughput screening tests each substance at several concentrations.

Test [2] deals with Cytochrome P450 1A2 (Homo sapiens) (UniProt P05177). The experiment in a line: p450-cyp1a2 (AID 410; calls by dose curve; also: potency is read from the fitted curve at half-maximal effect). A digest of the protocol: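 Human CYP1A2 (20nM) demethylated Luciferin-ME at its Km (100uM) in 100mM KPO4. After 10 min compound preincubation, NADPH regeneration ran the reaction 60 min at room temperature. Luciferin was read by luminescence, normalized to 57 uM furafylline.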

For test [3], the target named is Glucocorticoid receptor (Homo sapiens) (UniProt P04150). Nature of the test: GR-EFC Redistribution (AID 451; calls by dose curve; also: potency is read from the fitted curve at half-maximal effect). The settings on record: CHO-K1 GR-EFC translocation, beta-gal luminescence, 2 h. A digest of the protocol:
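CHO-K1 cells expressing nuclear EA and GR-ED fragments of b-gal; compounds titrated up to 46 uM final, 2 h at 37 C. GR nuclear translocation read as complemented b-gal luminescence after 1 h RT detection.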

The target of test [4] is Mitogen-activated protein kinase 10 (Mus musculus) (UniProt Q61831). The experiment in a line: JNK3 AlphaScreen Assay (AID 530; active = well fitted curve in either direction with a large enough effect, not every such curve was filed as active;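 also: kinase came from lysate of stimulated human HepG2 cells; signal reports phosphorylation of biotinylated GST-cJun 1-79 at Ser73 with 10 µM ATP; series mostly up to about 57 µM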). The method in brief:
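qHTS format: compounds tested as titrations against IL-1beta/TNF-alpha-activated HepG2 lysate JNK3 with biotin-GST-cJun substrate and 10 uM ATP at room temperature. Loss of anti-phospho-cJun AlphaScreen signal indicates inhibition.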

Test [5] has as its target 3',5'-cyclic-AMP phosphodiesterase 4B (Homo sapiens) (UniProt Q07343). Nature of the test: qHTS Assay for Inhibitors of PDE-IV (AID 607; active = well fitted activation curve with a large enough effect in the main read-out, with a control signal flat, not every such curve was filed as active). A digest of the protocol:
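Live HEK293 cells with a modified cyclic nucleotide-gated (CNG) channel report intracellular cAMP via membrane-potential dye fluorescence (ex 535/em 590 nm). Endogenous PDE-IV was targeted. Compounds were tested at up to 22.9 uM final; RO 20-1724 100 uM served as control.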

Test [6] addresses DNA dC->dU-editing enzyme APOBEC-3G (Homo sapiens) (UniProt Q9HC16). Nature of the test: qHTS for inhibitors of Vif-A3G interactions: Validation (AID 588379). A digest of the protocol:
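HeLa cells stably expressing Vif and A3G-eYFP, 700 cells/well, incubated overnight at 37 deg C, then exposed to compound overnight at 37 deg C. Inhibition of Vif-mediated degradation read as increased yellow fluorescence (Ex 488/Em 500-530) by laser-scanning cytometry.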

For test [7], the target named is Furin (Homo sapiens) (UniProt P09958). The experiment in a line: Furin counterscreen qHTS for Zika virus inhibitors (AID 1347149).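 Also: purified recombinant full-length human furin enzyme at 5 nM; fluorescence gain from furin cutting a BOC-RVRR-AMC peptide substrate over 15 min; top concentration of the series differs between compounds; nearly all actives have a fitted effect of over 70% in size.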 A digest of the protocol: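 Fluorogenic cleavage of BOC-RVRR-AMC (2 microM final, Km ~15 µM) was monitored (ex 340, em 450 nm) at 37C after 15 min RT preincubation of 5 nM furin with compounds in HEPES pH 7.0 buffer with CaCl2 and Triton X-100. Percent inhibition was fitted to a 4-parameter Hill curve.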

Test [8] has as its system Zika virus NS2B-NS3 protease (unlinked complex). Nature of the test: Confirmatory screen GU AMC qHTS for Zika virus inhibitors (AID 1347153). Also: nearly all actives have a fitted effect of over 70% in size. A digest of the protocol: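 Unlinked enzyme 25 nM, Tris pH 8.0/0.01% Tween 20; cpd 15 min RT, dark; + AMC substrate 10 µM (Km 18.3 µM); 340/450 nm read at t0 and 15 min; % inhibition → 4-param fit.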
A short description of test [9]: Confirmatory screen NINDS Rhodamine qHTS for Zika virus inhibitors (AID 1347161). Also: potency is read from the fitted curve at half-maximal effect; nearly all actives have a fitted effect of over 60% in size. A digest of the protocol:
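Aprotinin served as in-plate control. Conditions: 25 nM linked NS2B-NS3, pH 8.0 Tris buffer, titrated compounds, 15 min preincubation and 15 min reaction with 1.5 microM Rhod110 substrate at room temperature.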

Test [10] relates to Zika virus NS2B-NS3 protease (linked construct). The experiment in a line: 384 well plate NINDS Rhodamine confirmatory qHTS for Zika virus inhibitors (AID 1347164).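 Also: fluorescence from protease cleavage of Ac-LKRR-rhodamine 110 substrate; top concentration of the series differs between compounds; nearly all actives have a fitted effect of over 65% in size.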 The method in brief: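 Linked NS2B-NS3 protease (final 5, 30 or 60 nM) preincubated ~15 minutes with compounds, then 10 microM Ac-LKRR-Rhodamine 110 added. Fluorescence (485/538 nm) read after 25 minutes at room temperature, normalized to no-enzyme and no-inhibitor controls.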

Test [11] can be described thus: Vero cells viability qHTS for Zika virus inhibitors (AID 1347167). The method in brief: (§1)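 Cells seeded at 2.5 x 10^5 cells/mL in DMEM with 4% FBS and attached overnight at 37 degrees C, then exposed to compound for 24 to 48 hours. Viability read as ATP content by CellTiter Glo luminescence.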
Test [12] in a line: HepG2 cells viability qHTS for Zika virus inhibitors (AID 1347168). A digest of the protocol: as §1
Test [13] is described as follows: Tertiary RLuc qRT-PCR qHTS assay for Zika virus inhibitors (AID 1347169). Also: top concentration of the series differs between compounds; nearly all actives have a fitted effect of over 55% in size. A digest of the protocol:
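Vero cells (1,000/well) infected with recombinant ZIKV-RLuc (Cambodian) at MOI 1-2 after compound addition, 48-72 hrs at 37 degrees C. Live-cell Renilla luciferase substrate added; luminescence read after 1-1.5 hrs.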
For orientation: Quantitative PCR measures a nucleic acid by following its amplification.

Test [14] in a line: Primary qHTS for small molecule stabilizers of the endoplasmic reticulum resident proteome: Secreted ER Calcium Modulated Protein (SERCaMP) assay (AID 1508630). A digest of the protocol: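 GLuc-SERCaMP-expressing SH-SY5Y cells, pretreated 16 h with compound, are challenged with thapsigargin to empty ER calcium stores; after 4 h, coelenterazine is added directly to the medium and luminescence is imaged.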

A number with no mark means an inactive call. Inconclusive results are not listed. The source made the active and inactive calls. Unless noted, calls follow the shape of the dose curve; as a rule, active = well fitted curve in the direction sought with a large enough effect; inconclusive = small, poorly fitted or top-dose-only effect, or another doubt; inactive = no such curve, though single readings can be large; an effect the other way counts as inactive or inconclusive.

Chain of Cytochrome P450 1A2 (Homo sapiens) (P05177 whole entry, looked up): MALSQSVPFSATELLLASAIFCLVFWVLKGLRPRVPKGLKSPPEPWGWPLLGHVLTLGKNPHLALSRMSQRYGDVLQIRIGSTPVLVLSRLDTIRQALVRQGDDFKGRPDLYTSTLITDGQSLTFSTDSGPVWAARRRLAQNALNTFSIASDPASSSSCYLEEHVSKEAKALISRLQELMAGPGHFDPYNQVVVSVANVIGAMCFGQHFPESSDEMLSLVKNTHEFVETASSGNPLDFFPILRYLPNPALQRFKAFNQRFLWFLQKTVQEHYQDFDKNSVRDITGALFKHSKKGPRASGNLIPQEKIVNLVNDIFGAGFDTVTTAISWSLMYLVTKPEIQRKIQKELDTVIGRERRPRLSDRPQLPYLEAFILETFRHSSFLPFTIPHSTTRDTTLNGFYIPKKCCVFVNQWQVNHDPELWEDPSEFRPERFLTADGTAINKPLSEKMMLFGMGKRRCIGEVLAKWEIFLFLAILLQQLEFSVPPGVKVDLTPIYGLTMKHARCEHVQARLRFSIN
Chain of 3',5'-cyclic-AMP phosphodiesterase 4B (Homo sapiens) (Q07343 whole entry, looked up): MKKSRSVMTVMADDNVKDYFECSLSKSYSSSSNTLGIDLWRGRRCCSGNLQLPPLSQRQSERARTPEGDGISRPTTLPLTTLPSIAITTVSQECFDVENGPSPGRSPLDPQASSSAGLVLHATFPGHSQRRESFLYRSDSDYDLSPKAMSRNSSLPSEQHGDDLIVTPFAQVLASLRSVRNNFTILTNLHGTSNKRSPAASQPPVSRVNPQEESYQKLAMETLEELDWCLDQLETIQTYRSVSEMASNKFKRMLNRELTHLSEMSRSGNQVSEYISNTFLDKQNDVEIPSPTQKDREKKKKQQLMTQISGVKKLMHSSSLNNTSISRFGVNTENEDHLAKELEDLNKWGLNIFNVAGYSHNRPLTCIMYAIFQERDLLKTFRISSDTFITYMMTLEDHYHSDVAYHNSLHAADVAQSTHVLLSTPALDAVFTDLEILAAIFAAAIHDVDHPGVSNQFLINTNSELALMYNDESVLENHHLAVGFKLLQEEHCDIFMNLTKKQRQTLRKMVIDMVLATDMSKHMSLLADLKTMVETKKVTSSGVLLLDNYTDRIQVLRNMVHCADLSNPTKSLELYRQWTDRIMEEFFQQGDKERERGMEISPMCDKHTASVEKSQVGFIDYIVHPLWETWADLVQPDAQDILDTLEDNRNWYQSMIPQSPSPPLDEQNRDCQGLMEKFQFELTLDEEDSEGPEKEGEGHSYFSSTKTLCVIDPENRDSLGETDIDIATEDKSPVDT
Chain of Furin (Homo sapiens) (P09958 whole entry, looked up): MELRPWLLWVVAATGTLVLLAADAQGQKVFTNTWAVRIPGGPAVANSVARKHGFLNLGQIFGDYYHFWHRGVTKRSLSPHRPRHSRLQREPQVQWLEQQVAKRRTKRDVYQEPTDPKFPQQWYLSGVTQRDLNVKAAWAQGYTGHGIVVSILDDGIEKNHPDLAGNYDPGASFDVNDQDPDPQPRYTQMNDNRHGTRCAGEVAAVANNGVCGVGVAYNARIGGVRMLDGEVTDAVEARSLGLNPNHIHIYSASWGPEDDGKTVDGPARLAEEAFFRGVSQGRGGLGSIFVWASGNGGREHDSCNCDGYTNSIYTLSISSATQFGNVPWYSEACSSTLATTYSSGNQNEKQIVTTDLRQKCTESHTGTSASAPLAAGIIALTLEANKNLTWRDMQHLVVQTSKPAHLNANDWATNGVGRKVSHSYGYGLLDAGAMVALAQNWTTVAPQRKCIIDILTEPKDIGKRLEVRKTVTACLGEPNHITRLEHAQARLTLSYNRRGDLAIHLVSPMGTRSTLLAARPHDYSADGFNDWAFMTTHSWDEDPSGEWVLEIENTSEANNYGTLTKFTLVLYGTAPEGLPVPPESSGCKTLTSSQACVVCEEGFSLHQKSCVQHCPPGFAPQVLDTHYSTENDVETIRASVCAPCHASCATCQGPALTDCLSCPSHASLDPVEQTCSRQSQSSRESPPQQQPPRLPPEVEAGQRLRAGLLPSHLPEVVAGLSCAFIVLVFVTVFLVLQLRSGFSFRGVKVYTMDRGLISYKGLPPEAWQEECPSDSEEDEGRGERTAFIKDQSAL
Chain of DNA dC->dU-editing enzyme APOBEC-3G (Homo sapiens) (Q9HC16 whole entry, looked up): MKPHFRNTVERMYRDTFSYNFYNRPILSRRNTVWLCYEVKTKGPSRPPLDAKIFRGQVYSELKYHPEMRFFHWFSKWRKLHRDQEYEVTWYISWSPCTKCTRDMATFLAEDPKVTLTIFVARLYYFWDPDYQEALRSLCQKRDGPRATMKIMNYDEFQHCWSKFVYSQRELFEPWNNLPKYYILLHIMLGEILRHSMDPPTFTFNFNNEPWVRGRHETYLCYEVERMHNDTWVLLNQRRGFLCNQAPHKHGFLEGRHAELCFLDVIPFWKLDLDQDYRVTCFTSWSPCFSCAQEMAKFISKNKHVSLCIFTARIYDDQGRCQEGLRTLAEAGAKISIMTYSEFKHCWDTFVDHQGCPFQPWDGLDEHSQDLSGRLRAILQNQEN
Chain of Glucocorticoid receptor (Homo sapiens) (P04150 whole entry, looked up, the tested form may be a part): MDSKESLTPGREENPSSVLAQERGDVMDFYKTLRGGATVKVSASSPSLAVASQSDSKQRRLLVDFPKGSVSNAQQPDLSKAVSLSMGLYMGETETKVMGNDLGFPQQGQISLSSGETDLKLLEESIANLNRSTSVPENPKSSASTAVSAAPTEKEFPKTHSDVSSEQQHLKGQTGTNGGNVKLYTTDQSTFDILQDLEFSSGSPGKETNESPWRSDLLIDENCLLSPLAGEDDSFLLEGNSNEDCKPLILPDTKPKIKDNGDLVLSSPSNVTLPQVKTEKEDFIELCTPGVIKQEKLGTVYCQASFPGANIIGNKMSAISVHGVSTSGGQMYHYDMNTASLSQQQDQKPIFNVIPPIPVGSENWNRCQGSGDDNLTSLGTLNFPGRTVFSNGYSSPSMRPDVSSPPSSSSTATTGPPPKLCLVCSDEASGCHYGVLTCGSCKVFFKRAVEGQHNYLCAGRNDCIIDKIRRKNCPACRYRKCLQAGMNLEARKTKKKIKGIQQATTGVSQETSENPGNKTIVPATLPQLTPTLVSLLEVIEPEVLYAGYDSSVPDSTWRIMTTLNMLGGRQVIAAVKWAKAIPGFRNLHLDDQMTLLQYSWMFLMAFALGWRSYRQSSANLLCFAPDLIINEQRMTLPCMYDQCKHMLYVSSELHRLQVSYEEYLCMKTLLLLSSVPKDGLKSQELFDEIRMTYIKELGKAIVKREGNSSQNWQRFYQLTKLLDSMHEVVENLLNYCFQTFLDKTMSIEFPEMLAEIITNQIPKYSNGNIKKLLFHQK

For `NC1(c2ccccc2Cl)CCCCC1=O` (stereo not given), the Potency entry in [1] is “inactive”.

Regarding `CCCCCOc1c(OC)ccc2cc(C(=O)NCc3ccc4c(c3)OCO4)c(=O)[nH]c12`, the Potency result in test [1] was “inactive”.

As to `Ic1cncc(OC[C@@H]2CCN2)c1`, the Potency in test [2] is 0.398 µM (active); in test [3] it was above 46 µM; in [9], 34.9 µM (active). The result in [4] was inactive. The Potency entry in [5], in test [6], in test [7], in [8], in test [10] and in test [11] was “inactive” in each case. In addition, the Potency entry in test [12], in test [13] and in [14] was “inactive” each time.

The values above are taken from PubChem BioAssay (NCATS).
